TDP1 inh = TDP1 (human) enzyme inhibition. Q9NUW8. recombinant TDP1, AlphaScreen DNA substrate cleavage. Potency, µM (highest dose often 130 µM), for inactives: at the top dose activity change, negative = inhibition, actives largely listed as inhibitors. actives 0.28% (n = 350,000). AID 485290; further: potency means the concentration at half of the fitted maximal effect; on the % scale 0 is the no-effect control and ±100 the full control effect; nearly all actives have a fitted effect of over 40% in size
Target sequence (Q9NUW8 whole entry, looked up): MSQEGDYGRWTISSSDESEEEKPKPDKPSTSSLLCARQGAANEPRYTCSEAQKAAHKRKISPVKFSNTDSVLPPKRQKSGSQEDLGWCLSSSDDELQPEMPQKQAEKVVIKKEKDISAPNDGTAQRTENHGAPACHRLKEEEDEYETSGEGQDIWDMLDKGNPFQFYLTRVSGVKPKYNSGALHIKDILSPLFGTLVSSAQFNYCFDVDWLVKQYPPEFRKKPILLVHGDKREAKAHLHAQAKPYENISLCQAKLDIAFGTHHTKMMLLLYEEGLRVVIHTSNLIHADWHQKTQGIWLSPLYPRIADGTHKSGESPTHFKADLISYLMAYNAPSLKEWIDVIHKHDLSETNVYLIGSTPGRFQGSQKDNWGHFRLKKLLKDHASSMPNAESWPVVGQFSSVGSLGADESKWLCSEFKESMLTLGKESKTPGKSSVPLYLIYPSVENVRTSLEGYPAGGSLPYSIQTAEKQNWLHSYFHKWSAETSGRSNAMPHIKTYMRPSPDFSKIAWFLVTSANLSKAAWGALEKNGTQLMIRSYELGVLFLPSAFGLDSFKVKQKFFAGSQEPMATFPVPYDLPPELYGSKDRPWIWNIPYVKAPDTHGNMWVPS
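Here, a 5' biotin and 3' phosphotyrosine-FITC DNA oligonucleotide reports Tdp1 activity: intact substrate bridges AlphaScreen beads, while cleavage leaves a 3' phosphate and drops signal. All incubations at room temperature.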
DT40 TDP1 CPT = growth inhibition of DT40 Tdp1-/-;hTDP1 cells with camptothecin (screen for TDP1 inhibitors). chicken DT40 Tdp1-/-;hTDP1 cells + 20 nM CPT, ATP luminescence, 48 h. Potency, µM (top dose mostly 46.2 µM), for inactives: at the highest dose activity change, negative = growth inhibition, usual class: inhibitors. actives 12% (n = 420,000). AID 686979; further: potency means the concentration at half of the fitted maximal effect; on the % scale 0 is the no-effect control and ±100 the full control effect; nearly all actives have a fitted effect of over 55% in size
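Cell growth measured by CellTiter-Glo luminescence after a minimum 48 h, 37 C compound exposure with 20 nM CPT in Tdp1-knockout DT40 cells stably expressing hTDP1, seeded 400/well; qHTS titration format.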
IL-1B inflam inh = inhibitors of inflammasome signaling (IL-1 beta secretion) | actives 4.7% (n = 360,000) | THP-1 LPS/ATP IL-1B secretion, AlphaLISA, 16 h; stronger effect = lower value | activity change, % at 57.5 µM; in the data active means activity change below about -50%; inconclusive means mostly about -30% to -49%; further: on the % scale 0 is the no-effect control and ±100 the full control effect
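THP-1 cells pretreated 1 hr with compounds (up to 57.5 uM final), then stimulated with LPS (250 ng/mL final) plus ATP (1.25 mM final); secreted IL-1B measured by AlphaLISA after 16 hr, decreased signal indicating inhibition.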
HepG2 tox = HepG2 cytotoxicity, counter-screen for TGF-b inhibitors | AID 588856 | actives 0.76% (n = 410,000) | Potency, µM (doses to about 46.1 µM), for the others: top-dose activity change, negative = cytotoxicity, most hits filed as cytotoxic | HepG2 CAGA-GFP viability, ATP luminescence, 18 h; further: potency means the concentration at half of the fitted maximal effect
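HepG2 CAGA-GFP cells (1000/well, DMEM with 1% FBS) received compound, then TGF-beta at 500 pg/mL final, and were incubated 18 hours at 37 degrees C. Viability was read by CellTiter-Glo luminescence. Media-only wells were set as complete cell-killing and DMSO as no toxicity.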
TGFb SMAD3 inh = inhibitors of TGF-b signaling; HepG2 CAGA-GFP TGF-b/SMAD3 reporter, GFP fluorescence, 18 h; TGF-beta stimulated, 500 pg/mL final; Potency, µM (doses to about 46.1 µM), for inactives: at the highest dose activity, negative = inhibition, usual class: inhibitors; actives 1.2% (n = 410,000); further: potency means the concentration at half of the fitted maximal effect; on the % scale 0 is the no-effect control and ±100 the full control effect; nearly all actives have a fitted effect of over 65% in size
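HEPG2 CAGA-GFP cells (1000/well, DMEM with 1% FBS) were pre-incubated 2 h at 37 degrees C, given compound by pin tool, then stimulated with TGF-beta at 500 pg/mL final for 18 h before per-cell GFP fluorescence imaging.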
TDP1 cell noCPT = qHTS for Inhibitors of human tyrosyl-DNA phosphodiesterase 1 (TDP1): qHTS in cells in absence of CPT. Potency, µM (doses to about 46.2 µM), inactives show top-dose activity change, negative = growth inhibition, usual class: inhibitors. DT40 Tdp1-/- hTDP1 cells, no CPT, ATP luminescence, 48 h. AID 686978, 2013. actives 15% (n = 420,000); further: potency means the concentration at half of the fitted maximal effect; on the % scale 0 is the no-effect control and ±100 the full control effect; nearly all actives have a fitted effect of over 55% in size
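Chicken DT40 Tdp1-/- cells stably complemented with human TDP1 were seeded at 400 cells/well with DMSO in place of 20 nM camptothecin. After compound pinning, cells grew at least 48 hr at 37 °C; viability read by CellTiter-Glo luminescence.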
* = called active by the depositor; i = inactive; ? = inconclusive; nt = no result shown; ! = not confirmed by another sample; [ ] = another dose, or the depositor's remark. Shown are actives, neighbours in structure and some others; about 18% of the full set was active somewhere. Unless noted, the call rests on the fitted dose curve; in most records, active means well fitted curve in the direction sought with a large enough effect; inconclusive means small, poorly fitted or top-dose-only effect, or another doubt; inactive means no such curve, though single readings can be large; an effect the other way counts as inactive or inconclusive.

SMILES | TDP1 inh | DT40 TDP1 CPT | IL-1B inflam inh | HepG2 tox | TGFb SMAD3 inh | TDP1 cell noCPT
O=C(NC(Cc1c[nH]c2ccccc12)C(=O)Nc1ccc(OC(F)(F)F)cc1)c1cccs1 (configuration not stated) | 3% | ? | -68* | 11µM* | ? | ?
Cc1ccc(S(=O)(=O)N2CC3(O)CN(C(=O)OC(C)C)N(C(=O)OC(C)C)CC3(OC(=O)NC3CC3)C2)cc1 (configuration not stated) | nt | ? | -21 | nt | nt | ?
CC(C)c1nc2n(n1)C1(CCCCC1)[C@@H]1CCCC[C@@H]1N2 | 5% | ? | nt | -16% | 6% | 23µM*
CCOC(=O)C1CCN(C(=O)Cn2ncc3c4ccccc4n(Cc4ccccc4F)c3c2=O)CC1 | 3% | 3.3µM* | nt | 0% | -20% | 4.6µM*
Cc1n[nH]c(=O)c2c(NC(=O)CSc3nncn3C(C)C)oc(C)c12 | 2% | 3% | 46 | -17% | -4% | 2%
COc1cccc(NC(=O)c2c(C(=O)Nc3ccccc3)sc3nc(C)cc(=O)n23)c1 | 0% | -21% | nt | -3% | -1% | -2%
O=C(N1CCOCC1)N1CCN(c2nc(-c3ccc(F)cc3)cs2)CC1 | 7% | ? | -15 | 0% | 23% | 16µM*
COc1ccc(-c2nc3ccc(C)cn3c2Cc2cccc(Cl)c2)cc1OC | nt | ? | 0 | -28% | -14% | 18µM*
COCCn1c(SCC(=O)c2c[nH]c3ccccc23)nc2cc(C(=O)NCC(C)C)ccc2c1=O | -3% | ? | nt | -13% | -22% | -19%
COc1cc(/C=N\NC(=O)CNC(=O)C(c2ccccc2)c2ccccc2)ccc1O | 1% | -2% | 12 | -69% | -12% | -14%
CCOC(=O)c1ccc(NC(=O)CCCn2c(=O)c3cccn3c3cccnc32)cc1 | 3% | ? | nt | -32% | -20% | 18µM*
Cc1cccc(-n2nnnc2S(C)(=O)=O)c1 | 5% | 1.2µM* | nt | 6.3µM* | ? | 0.73µM*
COC(=O)CNC(=O)C12CC3CC(C1)CC(c1ccc(C)cc1)(C3)C2 | -4% | -4% | 14 | 7% | 14% | 5%
CN1CCN(c2ccccc2NC(=O)C(Cc2ccccc2)n2cccc2)CC1 (configuration not stated) | 8% | 26µM* | -30 | -34% | -5% | ?
CN(C)c1ccc(/C=C/c2ccc3ccccc3[n+]2[O-])cc1 | nt | 20µM* | nt | -83% | 93% | 13µM*
CC(=O)NC(c1ccc(F)c(F)c1)c1nc(-c2cccs2)cs1 (configuration not stated) | nt | -16% | -16 | -8% | -15% | -7%
COC(=O)c1c(NC(=O)c2cc(=O)c3ccc(C)c(C)c3o2)sc2c1CCCC2 | 0% | 3% | nt | -59% | 0% | -5%
C[C@@H]1ON(C)[C@H]2C[C@H]3c4[nH]c5ccc(-c6ccc7c(c6)OCO7)cc5c4CCN3C(=O)[C@@H]12 | nt | 13µM* | 0 | -22% | -27% | 9.2µM*
COc1ccc2cc(C3=CCCCC3)ncc2c1 | -1% | ? | 26 | -8% | 6% | ?
CCOC(=O)[C@]12CCCC=C1N(CCC1=CCCCC1)C(=O)[C@H](CC(=O)NCCc1ccccc1OC)C2 | nt | 13µM* | -24 | nt | nt | 13µM*
Cn1ncc(Cl)c1C(=O)N1CCN(c2ccc(F)cc2)CC1 | 3% | 3% | 3 | -29% | -33% | 1%
O=C(CSc1nc2c(cnn2-c2cccc(Cl)c2)c(=O)[nH]1)NCC1CCCO1 (configuration not stated) | -5% | 7% | 14 | 6% | 10% | 21%
Cc1ccc(S(=O)(=O)N(C)C)cc1NC(=O)C(C)N(C)Cc1sccc1C (configuration not stated) | nt | 18µM* | ? | -18% | ? | 21µM*
Cc1ccccc1C(=O)NC1(C(F)(F)F)N=C(c2ccccc2)N(Cc2ccccc2)C1=O (configuration not stated) | -3% | 23µM* | nt | -19% | 0% | 23µM*
Cc1cc(C)cc(NC(=O)C(Nc2ccccc2)c2ccccc2)c1 (configuration not stated) | 1% | 18µM* | -1 | -19% | -29% | -27%
SMILES | TDP1 inh | DT40 TDP1 CPT | IL-1B inflam inh | HepG2 tox | TGFb SMAD3 inh | TDP1 cell noCPT
CCOC(=O)c1c(-c2ccccc2)[nH]c2ccc(O)cc12 | 8% | -12% | -55* | 5% | 22% | ?
COc1ccc([N+](=O)[O-])cc1N(CC(O)CN1C(=O)NC(C)(C)C1=O)S(=O)(=O)c1ccc(C)cc1 (configuration not stated) | nt | -11% | -11 | 7% | 8% | -23%
CC(O)CN1C(=O)C(CC(=O)Nc2ccc(Cl)cc2)SC1=Nc1ccccc1 (configuration not stated) | -2% | ? | -56* | -67% | 11µM* | 26µM*
Cc1sc2ccccc2[n+]1CCCC[n+]1c(C)sc2ccccc21 | nt | 4.5µM* | nt | -31% | ? | 2.5µM*
CCC(C)NC(=O)c1ccc2nc(CCc3ccccc3)oc2c1 (configuration not stated) | -4% | ? | nt | -16% | 3% | 23µM*
COc1ccc(OC)c(S(=O)(=O)N2CCN(c3ccccc3OC)CC2)c1 | nt | -24% | 7 | -10% | -2% | ?
CN(Cc1ccccc1)Cc1nc2c(c(=O)n(C)c(=O)n2C)n1Cc1ccccc1Cl | -1% | 26µM* | -7 | -3% | 6% | 12µM*
CCN(CC)S(=O)(=O)c1ccc2c(c1)N(CC(=O)N1CCN(c3cccc(OC)c3)CC1)C(=O)CO2 | 6% | 21µM* | nt | -8% | ? | ?
COc1ccccc1Nc1nc2ccc(Cl)cc2nc1-n1nc(C)cc1C | 2% | -3% | nt | -3% | 23% | 1%
CC(=O)Nc1nc(-c2ccc(Br)s2)cs1 | -8% | -16% | -8 | 3% | 10% | -19%

Screening data (PubChem BioAssay)
